Measured values: PubChem BioAssay AID1508600 (Functional Genomics Laboratory (NCATS/FGL), 2020)
Hit rate of the full screen: of about 53,000 sequences, about 3,700 (7%) were called active. The sample as a whole holds a higher share of actives than the screen did. A number with no mark means an inactive call.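 How the source made its calls: active means gene knockdowns whose robust z-score for IL-1 alpha signal is at least 2 or at most -2, so actives lie on both sides; inactive means the rest.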

assay: Components of the Cytosolic LPS Sensing Pathway: Gene Identification via Genome-wide siRNA Screen; details: RAW264.7 macrophages, IL-1a HTRF, actives lie on both sides, screened at 100 nM (by protocol), cells primed 5 h with Pam3CSK4 first;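 further: robust z of the log signal after scaling to non-targeting control siRNA wells of the plate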
Procedure, shortened: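 Mouse macrophage line RAW264.7 is transfected with siRNA (100 nM final), grown 48h, primed with TLR ligand Pam3CSK4 5 h and given intracellular LipidA 24 h. IL-1a in supernatant is read by HTRF and viability by luminescence.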

Sequence	z-score
GGAGUACAUUGUGAAUGUUTT against Tnr	-1.44
GAAGUGAUGCUGCUAGUAGTT against A030005L19Rik	-2
CGAUCGGCGACCUUUUAGATT against Irak3	-0.527
GGUGGGCACUCUGGUUUUUTT against Eif4e	4.66 (active)
GGUGUGGGAUUUCUACACUTT against Sbf1	0.0854
CCCAAAAGUUUUUACAGCUTT against Ttpa	0.0745
CCUGCGUUGACCAAUCAGATT against C2cd2l	-1.26
GGAUGGUCUGCUAUUACAUTT against Phf7	0.832
GGGACAGGUUGAGGUCUAUTT against Vmn1r233	2.01 (active)
GGAUCACAUGAAAGGAUUATT against Dclre1c	-0.242
GGACCACCGUGAUCAACAUTT against Ifitm2	0.215
GCACAAGCGAUGGGUUAACTT against Fkbp1a	-0.708
GGUUUGAAAUGAAACUUCATT against Nedd4l	-0.0699
GGCAGCAGUUAUUGUGGAUTT against Ly6a	0.693
GGUUUGGUGUCAGAUGUCATT against Olfr1182	-2.32 (active)
ACAAGAUUGGGAUCAUCUATT against Rpl23a	0.521
GGUCCUACUAUAACCUGCGTT against Gdf3	-0.103
GGAAACUAAUUUCAAGCCUTT against Hat1	1.19
GGGUAUGACCGGUAUUACATT against Atp5j2	0.213
CGACCAGAGUUAUCUGAAUTT against Ctf2	2.2 (active)
GGCUAAAGGCCUUCUUUUUTT against Reep3	0.622
UGUUGUUUUACCUGUGCCUTT against Gm10283	-1.14

Sequence	z-score
CGACAACACAGUUAUUAUUTT against Pld1	0.338
CCAACGAAGCCAAUAAAUGTT against Pmis2	-2.12 (active)
GGCCUACUUCCUACUCAAATT against Tbx10	-1.85
GGGAGAGCUGGCUAAAUGATT against Sptbn4	-0.956
GGAGAAAUAAAUGACUUGCTT against Zswim2	-0.762
GGCUUGAAGCCCUAGUACUTT against Prss30	2.46 (active)
CCCUCAUACCGCUUAGAACTT against Tctex1d4	-0.786
CCUAUUAAUAUGGAAAGUGTT against Arcn1	0.675
GGUCUUAGAUAAUGUUAGATT against Gpr26	0.718
GGACACUUUCCAAUGGUGATT against Npsr1	1.25
GGCAGAAUUUGAGCACUUUTT against B4galnt2	-2 (active)
GCUGAUAAAUCUGAACUACTT against Dhrs7	1.15
CCGAAUCUCUCACGUGCCATT against Rtn4r	-0.474
GCCACGUUCAAACAGUACCTT against Slc1a7	3.94 (active)
GGAGUAUUCAACAUUUGUATT against Trim11	-0.523
GGUCCAUGGGUAAGAGGAUTT against Vmn1r43	1.2
GCGGUAUGAGAAGGUUCCATT against Rap2a	3.48 (active)
CCUUUUUCUGGAUUGGAAUTT against Klrd1	-0.00525
GGAAUCAACUUGGUGGCUCTT against Rxrg	-0.0611
GCAUAUUACACAGCACUAGTT against Itgbl1	-0.802
GGCUAUGUAGAUGGUUUUGTT against B830017H08Rik	2.65 (active)
GGAUCAUUCCUUUGGUUAGTT against Fabp5	-1.34

Sequence	z-score
GGAGACUGUCAGAAAGUUATT against Olfr1164	-0.769
GGGCAGCAUCGGACUAAAUTT against Agtr1a	2.35 (active)
GCUGCACCAUGAAUGAGUCTT against Il4	0.819
GGACAAAUACCACAAGUUGTT against Simc1	2.13 (active)
GGGCACAUACUCAGAUGAATT against Ngfr	-0.62
GGCACAGUUCCUCAGUAUGTT against Hspbap1	1.76
GCCUUGUCUUCCUUCAGUGTT against Sprr2a1	-0.172
GGAUCUCCUUUUUUUUCAATT against Gabrr1	0.0887
CCAGUUCAGAGAUUAUCUUTT against Olfr826	-2.13 (active)
GGAGGCAGCUCCUAUGAUGTT against Rbm28	0.378
GGAUUCACUAGCAUUGUAGTT against Guca1b	-0.725
GGCUAUGCAAGUGGAGAGCTT against Nfat5	-0.311
GCAAAUUUAAGAGAAGUUGTT against Dse	-0.132
CGCAGUGAUUAUGACCUCCTT against Thegl	-2.34 (active)
GGACCUUUUGUGAACUUACTT against E2f3	4.53 (active)
CGAUGACGGGAAAUAAUUUTT against Snx4	-0.663
GGCUAAAACAGGAAAUCUGTT against Mip	-0.398
GGAUAAAGGCAAAGACAAATT against Rsrc1	0.891
GGCCAAGUGAUAGAGUUCATT against Crygd	1.22
GGAGUUCUUCUUCAAUGAGTT against Kcnd3	-1.3
GCAGUUGGUAUUGUUAACUTT against Maml1	-0.0252
GGUGGACUUCGAGAACAUATT against Cyp2d26	0.75

Sequence	z-score
GGAUGAAAACACUGAAUACTT against Olfr644	-0.714
GCUGUGUUAGAAAGCAGGCTT against 4931406H21Rik	0.927
GGCAUAUACACAAUUGAUATT against Arsk	-1.27
GGCAGGUUUAACUUUAAUGTT against Cacna1e	3.59 (active)
CCUGCAUUUACUCAACUUGTT against Snrpe	-1.74
UCACCCUGUUCGUAAUCAUTT against Olfr467	-0.17
GCCGAUGAUGAGAAACGACTT against Cd2	-0.279
CCUACCUAUUUAUCAAAGATT against Sgms1	0.977
GCGGCUUAGUCCAUCAGGATT against Aplf	0.819
GGAGUUUGUAUCAAACUUATT against Zcchc8	0.0121
GGCCAUGGUUAAACCAUAUTT against Pdcl2	0.791
GGAAAUGAUACCUUACCACTT against Zfp715	0.162
GGAGAUCGAUGGAGACUUCTT against Sftpa1	-0.773
GGUAAUAACCCUUAAUAAGTT against Akirin2	0.572
GGGAAACAAGCAUCUUCUGTT against Bmp5	-0.474
GGGCACCACAGAAAGGAAUTT against Olfr376	-0.525
CCUUGUACACGGAUUGAAUTT against Itga6	-0.192
GGGCCUAUGUGCUUUAUAUTT against Usp8	-0.0584
CCUCGUGUUACUUUUACCCTT against Olfr13	-1.51
CCAUGUGUCAAACUACCGGTT against Rbmx2	7.02 (active)
GCUGACUGCCAAGGAUUUUTT against Ogn	-0.135
CCAGAUCCUAAAGUCUUUATT against Trpd52l3	0.677

Sequence	z-score
GGCAAAUCUGAACAACAUUTT against Agt	1.16
GGACAAGAAGGCAAAUUAGTT against Arhgap9	0.366
GCUCCUUAGAGAGAGUAUUTT against Sod3	-0.399
CCCAAAUACUCCAAUUAUATT against Fzd3	0.289
GGAGCUUUCUCAGAGGUGUTT against Camk1g	-1.47
CCCAAUUUUUAGUUGCUAATT against Rab2b	0.0495
GCACUAUCCACAUGCACAUTT against Olfr1281	0.469
GCAAGGAGUUUAUGUGAGUTT against Olfr170	0.297
GGAGGUCACCUUCUCAAACTT against Mrgprf	0.374
GCUUGCCUGACCUGAAACATT against Apool	-2.38 (active)
GGGUCUACGAAGAAUAGGGTT against Cxcl14	0.744
GGCCAGUAGAUCCUUCUAATT against Fgf16	0.406
GCCAGAAGACUGUAUACCATT against Rp9	-0.0396
GGCUGUUCCAGAGAUUGUGTT against Mela	-0.29
GGACUUCUACCCAGCGAUATT against P3h4	-0.536
GGCCCUCAAAAAUCACGAGTT against Ehd1	1.11
GGACAAUUACAUCCAGCCUTT against 2610528J11Rik	-2.11 (active)
GCAGUACUAAGGAAGAUAUTT against Nudcd1	-0.842
CCUUUUAUAACUGCUCUCUTT against Jpt2	-1.01
